According to PubChem BioAssay (Tox21):
Inconclusive results are not listed. The source made the active and inactive calls. Unless noted, calls follow the shape of the dose curve; as a rule, active = well fitted curve in the direction sought with a large enough effect in the repeat runs; inconclusive = weak or mixed curves; inactive = no such curve, though single readings can be large; an effect the other way counts as inactive or inconclusive.

Experiments:
[1] = biological target: Nuclear receptor subfamily 1 group I member 3 (Homo sapiens) (UniProt Q14994); assay: qHTS assay to identify small molecule agonists of the constitutive androstane receptor (CAR) signaling pathway (AID 1224839);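 also: HepG2 cells stably carrying human CAR and a CYP2B6 luciferase reporter; series mostly up to about 92 µM; nearly all actives have a fitted effect of over 15% in size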
Chain of Nuclear receptor subfamily 1 group I member 3 (Homo sapiens) (Q14994 whole entry, looked up): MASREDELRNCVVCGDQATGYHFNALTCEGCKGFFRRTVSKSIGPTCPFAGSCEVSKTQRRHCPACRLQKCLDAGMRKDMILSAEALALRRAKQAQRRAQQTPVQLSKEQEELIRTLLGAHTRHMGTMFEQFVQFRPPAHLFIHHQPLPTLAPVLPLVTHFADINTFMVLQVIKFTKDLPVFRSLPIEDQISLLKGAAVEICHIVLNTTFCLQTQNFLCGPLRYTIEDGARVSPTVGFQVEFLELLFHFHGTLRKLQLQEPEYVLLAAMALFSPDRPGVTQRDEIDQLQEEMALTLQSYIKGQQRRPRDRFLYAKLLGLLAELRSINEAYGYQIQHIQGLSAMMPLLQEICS
How it was run: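 In this screen, CAR-driven CYP2B6 promoter activity is measured by luminescence in HepG2-CYP2B6-hCAR cells after 24 h with test compounds and 0.75 uM PK11195 (final concentration).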

[2] = qHTS assay to identify small molecule antagonists of the estrogen related receptor signaling pathway with the pleiotropic PPARgamma coactivator (PGC) from Tox21 10K library - cell viability counter screen (AID 1224840; active = well fitted cell-killing curve with a large enough effect in the repeat runs, not every such curve was filed as active; also: nearly all actives have a fitted effect of over 40% in size)
How it was run: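 Following seeding of 2,000 PGC/ERR cells/well and 6 hours' incubation, test compounds were delivered in DMSO. The plates then sat 17.5 hours at 37 C before a fluorogenic live-cell protease reagent (CellTiter-Fluor) was read after 30 min.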

[3] = biological target: Thyrotropin receptor (Homo sapiens) (UniProt P16473); assay: qHTS assay to identify small molecule agonists of the thyroid stimulating hormone receptor (TSHR) signaling pathway (AID 1224843; calls by dose curve; also: nearly all actives have a fitted effect of over 45% in size)
Chain of Thyrotropin receptor (Homo sapiens) (P16473 whole entry, looked up): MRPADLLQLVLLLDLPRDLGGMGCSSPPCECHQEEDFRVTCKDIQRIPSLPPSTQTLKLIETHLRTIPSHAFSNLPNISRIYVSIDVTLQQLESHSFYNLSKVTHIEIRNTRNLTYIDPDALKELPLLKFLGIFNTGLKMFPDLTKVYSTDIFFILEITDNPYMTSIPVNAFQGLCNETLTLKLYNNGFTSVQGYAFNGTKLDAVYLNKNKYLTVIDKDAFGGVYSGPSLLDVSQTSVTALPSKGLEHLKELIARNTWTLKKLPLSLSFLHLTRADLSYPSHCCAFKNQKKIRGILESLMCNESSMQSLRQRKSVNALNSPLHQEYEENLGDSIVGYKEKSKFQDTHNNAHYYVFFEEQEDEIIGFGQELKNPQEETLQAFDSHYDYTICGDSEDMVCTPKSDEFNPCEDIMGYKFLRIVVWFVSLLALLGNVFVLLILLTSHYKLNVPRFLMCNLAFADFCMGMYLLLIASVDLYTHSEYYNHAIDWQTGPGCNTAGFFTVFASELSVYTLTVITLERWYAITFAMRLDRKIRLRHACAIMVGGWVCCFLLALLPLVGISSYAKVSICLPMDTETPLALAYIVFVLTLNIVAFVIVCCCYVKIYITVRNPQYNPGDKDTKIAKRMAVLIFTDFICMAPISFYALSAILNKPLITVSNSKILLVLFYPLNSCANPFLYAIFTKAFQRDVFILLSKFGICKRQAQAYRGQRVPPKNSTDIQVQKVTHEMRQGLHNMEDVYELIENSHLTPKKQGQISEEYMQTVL
How it was run: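 Steps: seed 800 TSHR-HEK293 cells per well; add test compound and hold 30 min at ambient temperature; dispense cAMP-d2 then anti-cAMP cryptate; incubate 1 h at ambient; measure fluorescence intensity.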

[4] = qHTS assay to identify small molecule agonists of the hypoxia (HIF-1) signaling pathway - cell viability counter screen (AID 1224844; calls by dose curve; also: nearly all actives have a fitted effect of over 50% in size)
How it was run: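 Cells (HRE-bla ME-180, 2,000 per well) sat 5 hrs at 37C, got compound for 17 hrs, were read for CCF4-AM FRET, and were finally lysed with CellTiter-Glo for a 30 min room-temperature luminescence read.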

[5] = qHTS assay to identify small molecule agonists of H2AX (AID 1224845; active = well fitted activation curve with a large enough effect in the signal ratio in the repeat runs, not every such curve was filed as active; the % refers to the signal ratio)
How it was run: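 Wild-type CHO-K1 cells, plated overnight, exposed 3hr at 37C to 15 concentrations (0.76% DMSO final). Lysed, then HTRF anti-pH2AX (S139) cryptate and anti-H2AX-d2 antibodies, 24 hr room temperature; 665/620 nm emission read.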

[6] = qHTS assay to identify small molecule agonists of the hypoxia (HIF-1) signaling pathway (AID 1224846; active = well fitted activation curve with a large enough effect in the signal ratio in the repeat runs, not every such curve was filed as active; the % refers to the signal ratio)
How it was run: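 A low-serum medium (0.5% dialyzed FBS) holding 2,000 HRE-bla ME-180 cells per well is preincubated for 5 hrs, dosed with compounds by pintool, and kept a further 17 hrs at 37C, 5% CO2 before CCF4-AM FRET detection of beta-lactamase.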

[7] = qHTS assay to identify small molecule agonists of H2AX - cell viability counter screen (AID 1224847; calls by dose curve; also: top concentration of the series differs between compounds; nearly all actives have a fitted effect of over 30% in size)
How it was run: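 Read-out: CellTiter-Glo luminescence, 30 min RT. Cells: wild-type CHO-K1, 1000/well, 10% FBS, plated overnight at 37C. Treatment: 15 concentrations, 3 hr, 37C, 0.76% DMSO.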

[8] = qHTS RealTime-Glo MT Cell Viability Assay in HepG2 cells - 24 hour (AID 1224867); also: nearly all actives have a fitted effect of over 50% in size
How it was run: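 qHTS, HepG2, 600 cells/well, RealTime-Glo (NanoLuc + prosubstrate) added with cells; 5 h preincubation; DMSO compound addition; 37 C; luminescence at 0/8/16/24/32/40 h.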

[9] = qHTS RealTime-Glo MT Cell Viability Assay in HEK293 cells - 32 hour (AID 1224868); also: top concentration of the series differs between compounds; nearly all actives have a fitted effect of over 50% in size
How it was run: (§1)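 Assay medium contained NanoLuc luciferase plus cell-permeant prosubstrate, added with HEK293 cells at 600 cells/well. After 5 h at 37 C/5% CO2 compounds were added; plates stayed at 37 C for 40 h with serial luminescence reads.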

[10] = A CellTox Green Cytotoxicity Assay to monitor cytotoxicity in HEK293 cells - 0 hour (AID 1224869); also: nearly all actives have a fitted effect of over 50% in size; also: potency is read from the fitted curve at half-maximal effect
How it was run: (§2)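 Fluorescence intensity, read at 0, 8, 16, 24, 32 and 40 h of compound treatment, reflected dye binding to DNA of dead HEK293 cells; compounds (23 nL, DMSO) were added 5 h after plating cells with reagent.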

[11] = qHTS RealTime-Glo MT Cell Viability Assay in HepG2 cells - 40 hour (AID 1224870); also: nearly all actives have a fitted effect of over 50% in size
How it was run: (§3)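 HepG2 cells (600/well) mixed with RealTime-Glo MT reagent, settled 5 h at 37 C/5% CO2 before compound addition. Nonlytic NanoLuc luminescence from viable-cell prosubstrate reduction read repeatedly during 40 h treatment at 37 C.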

[12] = A CellTox Green Cytotoxicity Assay to monitor cytotoxicity in HEK293 cells - 40 hour (AID 1224871); also: nearly all actives have a fitted effect of over 45% in size; also: potency is read from the fitted curve at half-maximal effect
How it was run: as §2

[13] = qHTS RealTime-Glo MT Cell Viability Assay in HepG2 cells - 8 hour (AID 1224873); also: nearly all actives have a fitted effect of over 55% in size
How it was run: as §3

[14] = qHTS RealTime-Glo MT Cell Viability Assay in HEK293 cells - 40 hour (AID 1224874); settings: RealTime-Glo luminescence; max response: active compounds read low; also: nearly all actives have a fitted effect of over 50% in size
How it was run: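 Viable HEK293 cells reduce a cell-permeant prosubstrate; the product diffuses out and is consumed by NanoLuc in the medium to give light. Compounds went in after a 5 h incubation and plates were read over the treatment course.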

[15] = A CellTox Green Cytotoxicity Assay to monitor cytotoxicity in HEK293 cells - 24 hour (AID 1224875); also: nearly all actives have a fitted effect of over 45% in size; also: potency is read from the fitted curve at half-maximal effect; as to activity change: series mostly up to about 77 µM
How it was run: as §2

[16] = qHTS RealTime-Glo MT Cell Viability Assay in HEK293 cells - 16 hour (AID 1224872)
How it was run: as §1
% is scaled to controls: 0 for no effect and ±100 for the full control effect.

C/C=C(\C)C(C)=O
inactive: Potency [1] | outcome [2] | outcome [3] | outcome [4] | outcome [5] | outcome [6] | outcome [7] | outcome [8] | Potency [9] | Potency [10] | outcome [11] | Potency [12] | outcome [13] | max response [14] 0.603% | Potency [15]

COP(=O)(O)OP(=O)(O)OC
inactive: Potency [1] | outcome [2] | outcome [3] | outcome [4] | outcome [5] | outcome [6] | outcome [7] | outcome [8] | Potency [10] | outcome [11] | Potency [12] | Potency [16] | outcome [13] | max response [14] 5.3% | Potency [15]

CCCCCCCCCOC(=O)CCCCC(=O)OCCCCCCC
inactive: Potency [1] | outcome [2] | outcome [3] | outcome [4] | outcome [5] | outcome [6] | outcome [7] | outcome [8] | Potency [9] | Potency [16] | outcome [13] | max response [14] 0.901%
active: Potency [10] 43.6 µM | Potency [12] 24.5 µM | Potency [15] 24.5 µM

CC1(C)O[C@H]2CC(=O)OC[C@]23[C@H]2CC[C@@]4(C)[C@H](c5ccoc5)OC(=O)[C@H]5O[C@]54[C@]2(C)C(=O)C[C@@H]13
inactive: Potency [1] | outcome [2] | outcome [3] | outcome [4] | outcome [5] | outcome [6] | outcome [7] | outcome [8] | Potency [9] | Potency [10] | Potency [12] | Potency [16] | outcome [13] | max response [14] 3.36%

CC(=O)CCC1=C(C)CCCC1(C)C
inactive: Potency [1] | outcome [2] | outcome [3] | outcome [4] | outcome [5] | outcome [6] | outcome [7] | outcome [8] | Potency [9] | Potency [10] | outcome [11] | Potency [16] | outcome [13] | max response [14] -7.96% | Potency [15]

CCCCCCCCCCOC(C)=O
inactive: Potency [1] | outcome [2] | outcome [3] | outcome [4] | outcome [5] | outcome [6] | outcome [7] | outcome [8] | Potency [9] | Potency [10] | Potency [12] | Potency [16] | outcome [13] | max response [14] 0.865% | Potency [15]

CC(C)=CCC[C@@](C)(O)[C@H]1CC=C(C)CC1
inactive: Potency [1] | outcome [2] | outcome [3] | outcome [4] | outcome [5] | outcome [6] | outcome [7] | outcome [8] | Potency [9] | Potency [10] | outcome [11] | Potency [12] | max response [14] -0.631% | Potency [15]

CCOCCOCC
inactive: Potency [1] | outcome [2] | outcome [3] | outcome [4] | outcome [5] | outcome [6] | outcome [7] | outcome [8] | Potency [9] | Potency [10] | outcome [11] | Potency [12] | outcome [13] | max response [14] 2.51% | Potency [15]

CC(C)c1ccc(C=O)cc1
inactive: Potency [1] | outcome [2] | outcome [3] | outcome [4] | outcome [5] | outcome [6] | outcome [7] | outcome [8] | Potency [9] | Potency [10] | Potency [12] | Potency [16] | max response [14] 13.2% | Potency [15]

CCCCCCCCCCCCCCCCCCOCCO
inactive: activation [1] -0.275% [at 19 µM] | viability change, negative = cytotoxic [2] -0.639% [at 19 µM] | activation [3] -2.81% [at 19 µM] | activity change, negative = cytotoxicity [4] 16.8% [at 15.8 µM] | activation (H2AX phosphorylation) [5] -3.63% [at 31.6 µM] | activation [6] 0.444% [at 15.8 µM] | activity change, negative = cytotoxicity [7] -6.52% [at 31.6 µM] | activity change, negative = cytotoxicity [8] -2.19% [at 15.8 µM] | cytotoxicity [10] 1.2% [at 15.8 µM] | activity change, negative = cytotoxic [11] -6.69% [at 15.8 µM] | cytotoxicity increase [12] 8.77% [at 15.8 µM] | activity change, negative = cytotoxicity [16] -4.86% [at 15.8 µM] | viability change, negative = cytotoxic [13] -3.15% [at 15.8 µM] | max response [14] -1.04% | activity change [15] 5.76% [at 15.8 µM, active compounds read high]

CC(C)Nc1ccccc1
inactive: Potency [1] | outcome [2] | outcome [3] | outcome [4] | outcome [5] | outcome [6] | outcome [7] | outcome [8] | Potency [9] | Potency [10] | outcome [11] | Potency [12] | Potency [16] | max response [14] 3.46% | Potency [15]

CC(C)C1OCCN1CCOC(=O)NCCCCCCNC(=O)OCCN1CCOC1C(C)C (stereo not given)
inactive: Potency [1] | outcome [2] | outcome [3] | outcome [4] | outcome [5] | outcome [6] | outcome [7] | outcome [8] | Potency [10] | outcome [11] | Potency [12] | Potency [16] | outcome [13] | max response [14] 1.59% | Potency [15]

CCCCCC(C)O (stereo not given)
inactive: Potency [1] | outcome [2] | outcome [3] | outcome [4] | outcome [5] | outcome [6] | outcome [7] | outcome [8] | Potency [9] | Potency [10] | Potency [12] | Potency [16] | max response [14] 6.06% | Potency [15]

CC(C)CCOC(=O)c1ccccc1
inactive: Potency [1] | outcome [2] | outcome [3] | outcome [4] | outcome [5] | outcome [6] | outcome [7] | outcome [8] | Potency [10] | outcome [11] | Potency [12] | Potency [16] | outcome [13] | max response [14] -0.72%

COC(=O)c1cc(Cl)cc(Cl)c1
inactive: Potency [1] | outcome [2] | outcome [3] | outcome [4] | outcome [5] | outcome [6] | outcome [7] | outcome [8] | Potency [9] | Potency [10] | outcome [11] | Potency [12] | outcome [13] | max response [14] -0.635% | Potency [15]
